PubChem BioAssay (NCI)
This is part of a sample that, as a whole, favours compounds with a hit. Of some 79,000 tested, about 15% had one in any assay. Activity calls are given as the source filed them. Cut-off read from the data, not from the text of the source: active = growth inhibition above about 70%; inactive = the rest.

Experiments:
[1] = NCI Yeast Anticancer Drug Screen. Data for the wt1 strain (AID 149);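 note: 0% = growth of vehicle-treated wt1 cultures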; details: S. cerevisiae wt1 strain (SPY 50644) growth inhibition, stronger effect = higher value
Outline: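 wt1 yeast, compound-treated; % growth inhibition vs vehicle control.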

[2] = NCI Yeast Anticancer Drug Screen. Data for the rad50EPP+ strain (AID 151);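 note: 0% = growth of vehicle-treated control cultures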; details: S. cerevisiae rad50 mutant strain, stronger effect = higher value
Outline: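 Growth inhibition read against vehicle controls in rad50EPP+ yeast, a strain altered in DNA damage repair, after compound exposure.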

[3] = NCI Yeast Anticancer Drug Screen. Data for the mgt1 strain (AID 153); details: S. cerevisiae mgt1 mutant growth inhibition, stronger effect = higher value
Outline: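 mgt1 yeast grown with test compound; read-out is growth inhibition versus vehicle-treated cultures.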

[4] = NCI Yeast Anticancer Drug Screen. Data for the rad50 strain (AID 155);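 note: 0% = growth of vehicle-only cultures of the same strain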; details: S. cerevisiae rad50 strain growth inhibition, stronger effect = higher value
Outline: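 Genetically altered yeast (DNA repair pathway); compound treatment; growth inhibition vs vehicle ctrl.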

[5] = NCI Yeast Anticancer Drug Screen. Data for the mec2-1 strain (AID 157); details: S. cerevisiae mec2-1 strain, stronger effect = higher value
Outline: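 Yeast mec2-1 mutant treated with compound. Readout: growth inhibition vs vehicle controls.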

[6] = NCI Yeast Anticancer Drug Screen. Data for the rad14 strain (AID 159);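 note: 0% = growth of vehicle-treated control cultures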; details: S. cerevisiae rad14 strain growth inhibition, stronger effect = higher value
Outline: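 Test compounds were applied to a repair-deficient yeast strain. Its growth was then compared with that of cultures given vehicle alone, and inhibition was expressed relative to those controls.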

[7] = NCI Yeast Anticancer Drug Screen. Data for the sgs1 mgt1 strain (AID 161);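 note: 0% = growth of cultures given vehicle only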; details: S. cerevisiae sgs1 mgt1 strain, stronger effect = higher value
Outline: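 Test agents were incubated with a DNA-repair-mutant yeast strain. Growth was then read and compared against vehicle-treated controls.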

[8] = NCI Yeast Anticancer Drug Screen. Data for the CLN2oe strain (AID 163);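 note: 0% = growth of vehicle-only control cultures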; details: S. cerevisiae CLN2oe strain, stronger effect = higher value
Outline: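 Read-out: yeast growth inhibition, expressed relative to vehicle-only controls. The strain bears an engineered cell-cycle alteration.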

[9] = NCI Yeast Anticancer Drug Screen. Data for the bub3 strain (AID 167); details: S. cerevisiae bub3 mutant strain, stronger effect = higher value
Outline: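 Yeast carrying a defined mutation is treated with each compound, and growth is compared with that of vehicle-exposed cells to give inhibition.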

[10] = NCI Yeast Anticancer Drug Screen. Data for the wt2 strain (AID 169);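 note: 0% = growth of vehicle-treated yeast cultures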; details: S. cerevisiae wt2 strain growth inhibition, stronger effect = higher value
Outline: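 Read-out: growth inhibition versus vehicle-treated control cultures after compound exposure of the yeast strain.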

[11] = NCI Yeast Anticancer Drug Screen. Data for the mlh1 strain (AID 171);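 note: 0% = growth of vehicle-treated control cultures of the same strain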; details: S. cerevisiae mlh1 strain growth inhibition, stronger effect = higher value
Outline: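 Read-out: growth inhibition versus vehicle controls. Strain: engineered yeast with a defined DNA repair or cell cycle defect, compound-treated.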

[12] = NCI Yeast Anticancer Drug Screen. Data for the sgs1 strain (AID 173);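 note: 0% = growth of vehicle-only control cultures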; details: S. cerevisiae sgs1 mutant, stronger effect = higher value
Outline: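 Read-out: yeast growth inhibition relative to vehicle controls, following compound exposure of a strain with a defined DNA repair/cell cycle alteration.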

[13] = NCI Yeast Anticancer Drug Screen. Data for the mlh1 rad18 strain (AID 175); details: S. cerevisiae mlh1 rad18 strain growth inhibition, stronger effect = higher value
Outline: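 Yeast w/ defined DNA-repair lesions; compound exposure; growth vs vehicle controls → % inhibition.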

[14] = NCI Yeast Anticancer Drug Screen. Data for the rad18 strain (AID 177); details: S. cerevisiae rad18 mutant growth inhibition, stronger effect = higher value
Outline: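 Readout: growth inhibition vs vehicle controls. Cells: genetically altered yeast strain, DNA repair defect.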

[15] = NCI Yeast Anticancer Drug Screen. Data for the cln2 rad14 strain (AID 165);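 note: 0% = growth equal to vehicle treated cultures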; details: S. cerevisiae cln2 rad14 strain, stronger effect = higher value
Outline: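 cln2 rad14 yeast strain; compound exposure; growth inhibition read vs vehicle controls.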

[16] = NCI Yeast Anticancer Drug Screen. Data for the rad52 strain (AID 147);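 note: 0% = growth of vehicle-treated control cultures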; details: S. cerevisiae rad52 mutant growth inhibition, stronger effect = higher value
Outline: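 Read-out: growth inhibition versus vehicle-treated controls. Cells were a DNA repair-deficient yeast strain treated with compounds.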

[17] = at 5.0 µM (retest, dose inferred, filed as 0.5)
[18] = at 50.0 µM (retest, dose inferred, filed as 5.0)

Measured: growth inhibition

COc1cc(CC2CC(c3ccc4c(c3)OCO4)OC2=O)cc(OC)c1OC (stereo unspecified)
active: [9]; at 100.0 µM 82%
inactive: [1]; at 1.2 µM -2% | [1]; at 3.7 µM -3% | [1]; at 11.0 µM -4% | [1]; at 33.0 µM -3% | [1]; at 100.0 µM 0% | [2]; at 1.2 µM -2% | [2]; at 3.7 µM -1% | [2]; at 11.0 µM 0% | [2]; at 33.0 µM 3% | [2]; at 100.0 µM 8% | [3]; at 1.2 µM -1% | [3]; at 3.7 µM 1% | [3]; at 11.0 µM 1% | [3]; at 33.0 µM 1% | [3]; at 100.0 µM 6% | [4]; at 1.2 µM 0% | [4]; at 3.7 µM 1% | [4]; [17] -6% | [4]; at 11.0 µM 3% | [4]; at 33.0 µM 8% | [4]; [18] 12% | [4]; at 50.0 µM -10.2% | [4]; at 100.0 µM 13% | [5]; at 1.2 µM 0% | [5]; at 3.7 µM -2% | [5]; [17] 6% | [5]; at 11.0 µM 2% | [5]; at 33.0 µM 7% | [5]; [18] 11% | [5]; at 50.0 µM -13.4% | [5]; at 100.0 µM 16% | [6]; at 1.2 µM -2% | [6]; at 3.7 µM -3% | [6]; at 11.0 µM -1% | [6]; at 33.0 µM 4% | [6]; at 100.0 µM 12% | [7]; [17] 2% | [7]; [18] 6% | [7]; at 50.0 µM -2.9% | [8]; at 1.2 µM 2% | [8]; at 3.7 µM 1% | [8]; at 11.0 µM 5% | [8]; at 33.0 µM 7% | [8]; at 100.0 µM 15% | [9]; at 1.2 µM 15% | [9]; at 3.7 µM 28% | [9]; [17] 24% | [9]; at 11.0 µM 43% | [9]; at 33.0 µM 58% | [9]; [18] 54% | [9]; at 50.0 µM 38.5% | [10]; at 1.2 µM -2% | [10]; at 3.7 µM -4% | [10]; at 11.0 µM -3% | [10]; at 33.0 µM -5% | [10]; at 100.0 µM 0% | [11]; at 1.2 µM -4% | [11]; at 3.7 µM -3% | [11]; at 11.0 µM -1% | [11]; at 33.0 µM 3% | [11]; at 100.0 µM 11% | [12]; at 1.2 µM -2% | [12]; at 3.7 µM -2% | [12]; at 11.0 µM -2% | [12]; at 33.0 µM 0% | [12]; at 100.0 µM 9% | [13]; [17] -2% | [13]; [18] 8% | [13]; at 50.0 µM 18.2% | [14]; at 1.2 µM -4% | [14]; at 3.7 µM -3% | [14]; at 11.0 µM -1% | [14]; at 33.0 µM 0% | [14]; at 100.0 µM 10%

O=[N+]([O-])c1ccc(=S)[nH]c1
active: [1]; at 100.0 µM 78% | [2]; at 33.0 µM 85% | [2]; at 100.0 µM 97% | [3]; at 100.0 µM 93% | [4]; [18] 99% | [4]; at 50.0 µM 98.8% | [4]; at 100.0 µM 86% | [5]; [18] 88% | [5]; at 50.0 µM 99.4% | [5]; at 100.0 µM 99% | [6]; at 100.0 µM 99% | [7]; [18] 100% | [7]; at 50.0 µM 98.2% | [9]; [18] 98% | [9]; at 50.0 µM 99.3% | [9]; at 100.0 µM 98% | [10]; at 100.0 µM 93% | [12]; at 33.0 µM 76% | [12]; at 100.0 µM 99% | [13]; [18] 99% | [13]; at 50.0 µM 93.1% | [14]; at 100.0 µM 94%
inactive: [1]; at 1.2 µM -1% | [1]; at 3.7 µM -2% | [1]; at 11.0 µM -6% | [1]; at 33.0 µM 13% | [2]; at 1.2 µM 0% | [2]; at 3.7 µM -2% | [2]; at 11.0 µM 23% | [3]; at 1.2 µM -3% | [3]; at 3.7 µM -2% | [3]; at 11.0 µM 1% | [3]; at 33.0 µM 34% | [4]; at 1.2 µM 0% | [4]; at 3.7 µM -6% | [4]; [17] -5% | [4]; at 11.0 µM -5% | [4]; at 33.0 µM 28% | [5]; at 1.2 µM -2% | [5]; at 3.7 µM -1% | [5]; [17] -9% | [5]; at 11.0 µM -5% | [5]; at 33.0 µM 60% | [6]; at 1.2 µM -5% | [6]; at 3.7 µM -6% | [6]; at 11.0 µM -5% | [6]; at 33.0 µM 42% | [7]; [17] 32% | [8]; at 1.2 µM -1% | [8]; at 3.7 µM -8% | [8]; at 11.0 µM -8% | [8]; at 33.0 µM -10% | [8]; at 100.0 µM 67% | [15]; [17] 5% | [15]; [18] 55% | [15]; at 50.0 µM 37.6% | [9]; at 1.2 µM -6% | [9]; at 3.7 µM -7% | [9]; [17] 10% | [9]; at 11.0 µM -6% | [9]; at 33.0 µM 54% | [10]; at 1.2 µM 0% | [10]; at 3.7 µM 1% | [10]; at 11.0 µM 2% | [10]; at 33.0 µM 39% | [12]; at 1.2 µM 0% | [12]; at 3.7 µM 4% | [12]; at 11.0 µM 17% | [13]; [17] 51% | [14]; at 1.2 µM -1% | [14]; at 3.7 µM 0% | [14]; at 11.0 µM -5% | [14]; at 33.0 µM 40%

CC(C)/C(Cl)=N\OC(=O)Nc1ccccc1F
active: [4]; [18] 85% | [5]; [18] 86% | [5]; at 50.0 µM 76% | [7]; [18] 82% | [9]; at 3.7 µM 83% | [9]; at 11.0 µM 92% | [9]; at 33.0 µM 93% | [9]; [18] 98% | [9]; at 50.0 µM 82% | [9]; at 100.0 µM 94%
inactive: [16]; at 1.2 µM 4% | [16]; at 3.7 µM 9% | [16]; at 11.0 µM 19% | [16]; at 33.0 µM 35% | [16]; at 100.0 µM 35% | [3]; at 1.2 µM 0% | [3]; at 3.7 µM 6% | [3]; at 11.0 µM 21% | [3]; at 33.0 µM 23% | [3]; at 100.0 µM 21% | [4]; at 1.2 µM 9% | [4]; at 3.7 µM 17% | [4]; [17] 2% | [4]; at 11.0 µM 21% | [4]; at 33.0 µM 43% | [4]; at 50.0 µM -7.75% | [4]; at 100.0 µM 40% | [5]; at 1.2 µM 11% | [5]; at 3.7 µM 17% | [5]; [17] -1% | [5]; at 11.0 µM 23% | [5]; at 33.0 µM 31% | [5]; at 100.0 µM 31% | [6]; at 1.2 µM 6% | [6]; at 3.7 µM 14% | [6]; at 11.0 µM 9% | [6]; at 33.0 µM 23% | [6]; at 100.0 µM 26% | [7]; [17] -38% | [7]; at 50.0 µM 62.5% | [8]; at 1.2 µM 15% | [8]; at 3.7 µM 14% | [8]; at 11.0 µM 19% | [8]; at 33.0 µM 19% | [8]; at 100.0 µM 23% | [15]; [17] 23% | [15]; [18] 37% | [15]; at 50.0 µM 35.1% | [9]; at 1.2 µM 55% | [9]; [17] 49% | [10]; at 1.2 µM 0% | [10]; at 3.7 µM 5% | [10]; at 11.0 µM 15% | [10]; at 33.0 µM 41% | [10]; at 100.0 µM 29% | [11]; at 1.2 µM 3% | [11]; at 3.7 µM 5% | [11]; at 11.0 µM 14% | [11]; at 33.0 µM 22% | [11]; at 100.0 µM 20% | [12]; at 1.2 µM 6% | [12]; at 3.7 µM 13% | [12]; at 11.0 µM 34% | [12]; at 33.0 µM 60% | [12]; at 100.0 µM 49% | [13]; [17] -15% | [13]; [18] 66% | [13]; at 50.0 µM 58.9% | [14]; at 1.2 µM -6% | [14]; at 3.7 µM 3% | [14]; at 11.0 µM 17% | [14]; at 33.0 µM 43% | [14]; at 100.0 µM 41%
